Out of some 320,000 compounds screened, about 2,100 (0.66%) were called active. Not shown: some 53% with an inconclusive outcome. The call rests on the fitted dose curve; in most records, active means well fitted inhibition curve with a large enough effect in the signal ratio, with a control signal flat (not every such curve was filed as active); inconclusive means small, poorly fitted or top-dose-only effect, or effect the other way, or a change in a side signal; inactive means flat fitted curve, though single readings scatter; the % refers to the signal ratio. The entries come from a sample that favours actives as a whole.

This note sets out measurements from PubChem BioAssay AID2685 (National Center for Advancing Translational Sciences (NCATS), 2010).
Potency means the concentration at half of the fitted maximal effect.

This experiment can be described thus: qHTS Assay for Lipid Storage Modulators in Drosophila S3 Cells.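 On cell number change: cells counted by Cell Tracker Red CMTPX staining in the red channel.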 Conditions: BODIPY lipid droplet fluorescence, 18-24 h, cells fed with added oleic acid; cell number change: measured here: cell count max response; series mostly up to 46.1 µM. In short, it runs like this:
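Laser-scanning cytometry quantifies lipid droplet accumulation (500–530 nm total intensity; droplet/cell object ratio) in oleic acid-fed (400 uM added) Drosophila S3 cells treated with a concentration series. 20 uM Triacsin C defined 100% inhibition.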
For orientation: qHTS replaces the single test concentration by a dilution series.
Turning to `O=C(CCN1C(=O)COc2ccccc21)N1CCN(c2ccccc2)CC1`, the Potency entry was “inactive” and the cell number change is 0.131%.

Take `COc1ccc(-c2nc3c(n2O)CCC/C3=N\O)cc1`: the Potency is 4.61 µM (active) and the cell number change is 4.07%.

For `CCCN1C2CCCC1CC(NC(=S)NCCCOCC)C2` (stereo not given), the Potency result is “inactive” and the cell number change worked out at -29.4%.

With `CCS(=O)(=O)Nc1cccc(-c2ccc3nnc(C)n3n2)c1`, the Potency result was “inactive” and the cell number change was -5.54%.

In the case of `N=c1c(C(=O)NCC2CCCO2)cc2c(=O)n3ccccc3nc2n1C1CCCCC1` (stereo not given), the Potency result was “inactive” and the cell number change was -7.39%.

Consider `Cc1ccc(-n2nnnc2SCC(=O)NC2CCCc3ccccc32)c(C)c1` (stereo not given), for which the Potency result is “inactive”.

For the molecule `O=C(CSc1nc2ccccc2o1)N1N=C(c2cccs2)CC1c1ccc(F)cc1` (stereo not given), the Potency result was “inactive” and the cell number change was found to be -17.4%.

Turning to `CNc1oc(C)nc1S(=O)(=O)c1ccc(C)cc1`, the Potency result was “inactive” and the cell number change was determined as -20.3%.

Consider `Cc1ccc(NC(=O)c2cn(CCC#N)nc2-c2cccs2)c([N+](=O)[O-])c1`, for which the Potency result is “inactive” and the cell number change came to -4.62%.

As for `O=C(NCCCN=C1NS(=O)(=O)c2ccccc21)c1ccc(S(=O)(=O)N2CCCCC2)cc1`, the Potency is 8.2 µM (active) and the cell number change was -7.55%.

As to `COc1ccc(C(c2c(NC(=O)c3ccco3)sc(C)c2C)N2CCOCC2)cc1` (stereo not given), the Potency entry was “inactive”.

For the molecule `Cc1ccc(C(C)C)c(OCC(=O)NNC(=O)CC2OC(=O)c3ccccc32)c1` (stereo not given), the outcome was “inactive [at 0.0737 µM]”.

As to `Cc1ccccc1C1C(=O)c2ccccc2C1=O`, the Potency was 20.6 µM (active) and the cell number change stood at 14.4%.

On to `CCOc1ccc(NC(=O)CN(C)C(=O)c2ccc(COc3ccccc3)o2)cc1OCC`, for which the Potency result was “inactive” and the cell number change is 24.1%.

Regarding `CC(=O)N(Cc1ccco1)C1(C(=O)NC2CCCCC2)CCCCC1`, the Potency entry was “inactive” and the cell number change is -0.0608%.

Turning to `CC(C)CNC(=O)C(=O)Nc1cc2c3c(c1)CCC(=O)N3CCC2`, the Potency result is “inactive”.

Turning to `CCOC(=O)C1CCN(C(=O)c2cccc(N3C(=O)NC4CC3(C)Oc3ccc(C)cc34)c2)CC1` (stereo not given), the Potency entry is “inactive”.

On to `Cc1cc(/C(N)=N/OC(=O)Nc2ccccc2)no1`, for which the Potency entry is “inactive” and the cell number change was 22.2%.

Take `CC(C)[C@H](NC(=O)c1ccco1)C(=O)NCc1ccccc1`: the Potency entry was “inactive” and the cell number change was 17.1%.

Take `O=C(Nc1cccc(-c2cccc(Cl)c2)c1)C1CCN(CC2CCOC2)CC1` (stereo not given): the Potency entry was “inactive” and the cell number change was 26.5%.

Consider `O=C(Nc1ccccc1NC(=O)c1ccco1)c1ccco1`, for which the Potency entry is “inactive” and the cell number change stood at -11%.

As to `Cc1cccc(C)c1NC(=S)N1CCC(N(C)CC2CCCO2)CC1` (stereo not given), the Potency is 20.6 µM (active) and the cell number change was -14.4%.

With `COc1ccc(NS(=O)(=O)c2ccc(C)c(C(=O)N3CC(C)OC(C)C3)c2)cc1` (stereo not given), the Potency result is “inactive” and the cell number change was 23.9%.

As to `COC(=O)c1ccccc1NC(=O)C1CCCO1` (stereo not given), the Potency entry was “inactive” and the cell number change is -0.0238%.

Take `Cn1c(CCN2CCN(c3ccccn3)CC2)nc2cc(NS(=O)(=O)c3ccccc3)ccc21`: the Potency result was “inactive” and the cell number change was 8.74%.
